DT40 TDP1 CPT: qHTS for Inhibitors of human tyrosyl-DNA phosphodiesterase 1 (TDP1): qHTS in cells in presence of CPT | chicken DT40 Tdp1-/-;hTDP1 cells + 20 nM CPT, ATP luminescence, 48 h | Potency, µM (titrated, usually from 46.2 µM), for inactives: top-dose activity change, negative = growth inhibition, most hits filed as inhibitors | 420,000 tested, 12% active | AID 686979, 2013; further: potency means the concentration at half of the fitted maximal effect; nearly all actives have a fitted effect of over 55% in size
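Chicken DT40 Tdp1-/- cells stably complemented with human TDP1 were seeded at 400 cells/well in medium containing 20 nM camptothecin, exposed to pin-transferred compounds, and grown at 37 °C for at least 48 hr. Viability was read as ATP luminescence.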
HT1080 IDH1KD tx: qHTS for induction of synthetic lethality in tumor cells producing 2HG: qHTS for the HT-1080-IDH1KD cell line; Potency, µM (series often up to 46.1 µM), for inactives: at the top dose activity, negative = toxicity, usual class: cytotoxic; HT-1080 IDH1 knockdown viability, ATP luminescence, 48 h; 360,000 tested, 2% active;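 further: potency means the concentration at half of the fitted maximal effect; 0% = DMSO wells and -100% = cell-free medium wells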
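% activity derives from luminescence (CellTiter-Glo), normalised to DMSO and no-cell wells. HT-1080-IDH1KD cells, 750/well, had 48 h compound exposure at 37 °C.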
HT1080NT lethal: qHTS for induction of synthetic lethality in tumor cells producing 2HG: qHTS for the HT-1080-NT fibrosarcoma cell line; HT-1080-NT fibrosarcoma viability, CellTiter-Glo ATP luminescence, 48 h; Potency, µM (series often up to 46.1 µM), without a hit: top-dose activity, negative = less viability, most hits filed as cytotoxic; 360,000 tested, 1.6% active; AID 686970, 2013;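 further: NT is the 2HG producing partner of a matched IDH1 knockdown line; potency means the concentration at half of the fitted maximal effect; 0% = DMSO-treated cells and -100% = media-only wells without cells; nearly all actives have a fitted effect of over 55% in size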
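A 48-hour cytotoxicity screen used HT-1080-NT cells plated 2 hours before compound delivery. ATP-based CellTiter-Glo luminescence measured viability, normalized to DMSO and no-cell controls.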
IL1B secr inh: qHTS for Inhibitors of Inflammasome Signaling: IL-1-beta AlphaLISA Primary Screen; THP-1 LPS/ATP IL-1B secretion, AlphaLISA, 16 h; active compounds read low; activity change, % at 57.5 µM; 360,000 tested, 4.7% active; AID 743279, 2014; in the data active means activity change below about -50%; inconclusive means mostly about -30% to -49%
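Secreted IL-1B measured by AlphaLISA bead assay after 16 h compound exposure of THP-1 cells; compounds (final up to 57.5 uM) added 1 h before LPS (250 ng/mL) and ATP (1.25 mM) stimulation; lower signal means less secretion.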
DT40 TDP1 no CPT: qHTS for Inhibitors of human tyrosyl-DNA phosphodiesterase 1 (TDP1): qHTS in cells in absence of CPT. 420,000 tested, 15% active. Potency, µM (doses to about 46.2 µM), without a hit: top-dose activity change, negative = growth inhibition, hits mostly inhibitors. DT40 Tdp1-/- hTDP1 cells, no CPT, ATP luminescence, 48 h; further: potency means the concentration at half of the fitted maximal effect; nearly all actives have a fitted effect of over 55% in size
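Chicken DT40 Tdp1-/- cells complemented with human TDP1, screened without camptothecin (DMSO vehicle only), 400 cells/well. Compounds pin-transferred, cells incubated at 37 °C for at least 48 hr. Growth read as ATP-dependent luminescence (CellTiter-Glo, 30 min at RT).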
The depositor's hits bear a star; i = inactive; ? = inconclusive; . = no result shown; [ ] = remark or other dose. A selection: hits, their analogues and other compounds. The true share with any hit is near 19%. Unless noted, the call rests on the fitted dose curve; in most records, active means well fitted curve in the direction sought with a large enough effect; inconclusive means small, poorly fitted or top-dose-only effect, or another doubt; inactive means no such curve, though single readings can be large; an effect the other way counts as inactive or inconclusive. Unless noted, on the % scale 0 is the no-effect control and ±100 the full control effect.

SMILES	DT40 TDP1 CPT	HT1080 IDH1KD tx	HT1080NT lethal	IL1B secr inh	DT40 TDP1 no CPT
Clc1ccc(-c2nnc3sc(-c4ccc(Br)o4)nn23)c(Cl)c1	-24%	-3%	-5%	5	?
Cc1cc(C)c2c(=O)cc(C(=O)Nc3nc4ccc(F)cc4s3)oc2c1	-4%	.	.	.	-25%
COc1cc(OC)c2c(-c3ccccc3)cc(=O)oc2c1C(CCN1CCCC1)c1ccc2c(c1)OCO2 (configuration not stated)	?	?	-22%	-21	?
CCOC(=O)CSc1[nH]c2cc(OC)ccc2c1[N+](=O)[O-]	-19%	5%	17%	12	-27%
COc1cc(C(=O)NCCNC(=O)c2ccco2)cc(OC)c1OC	-30%	-26%	-18%	57	-44%
CN(C(=O)CSc1nc(N)cc(N)n1)C1CCS(=O)(=O)C1 (configuration not stated)	1%	4%	5%	1	-1%
CCOCCCNS(=O)(=O)c1ccc(NC(=O)Cc2c(F)cccc2Cl)cc1	3%	-4%	-14%	4	-17%
CCOC(=O)[C@@H]1[C@H]2COc3cc(OC)ccc3[C@H]2N2C(=O)N(c3ccc(C(F)(F)F)cc3)C(=O)[C@]12C	15µM*	?	?	-17	21µM*
N#C/C(=C\c1ccccn1)c1ccccn1	23µM*	-18%	-15%	-94*	15µM*
c1ccc(C(Cc2nc(-c3ccccn3)no2)c2ccccc2)cc1	?	-5%	-10%	-2	16µM*
Cc1nn(-c2ccccc2)c(N)c1N=Nc1ccc2ccccc2c1	-8%	-9%	-9%	-1	?
COc1ccc(NS(=O)(=O)c2cccc(NC(=O)NCCCl)c2)cc1	-27%	1%	0%	17	-29%
CC1(C(=O)NCc2ccc(F)c(F)c2)Cc2c(-c3cccc(C(F)(F)F)c3)ccnc2O1 (configuration not stated)	16µM*	?	?	65	16µM*
C=CCOc1nc2c(c(=O)n(C)c(=O)n2C)n1Cc1ccccc1Cl	16µM*	?	5%[9.24 µM]	3	23µM*
Cc1cc(C(=O)CSc2n[nH]c(N)n2)c(C)n1C1CC1	?	3%	5%	-8	21µM*
COc1cc(C2NC(=S)NC3=C2CCc2ccccc23)cc(OC)c1OC (configuration not stated)	-12%	0%	5%	45	?
O=C1/C(=C\c2ccc(O)cc2)SC(=S)N1/N=C/c1ccc(O)cc1	-25%	6%	1%	-16	-1%
CC(C)(C)OC(=O)CNC(=O)c1[nH]cnc1C(=O)NC(c1ccccc1)c1ccccc1	23µM*	-5%	-15%	?	?
COc1ccc(-c2csc3ncnc(Nc4cccc(F)c4)c23)cc1	?	.	.	.	-31%
COc1ccc(CN(C)CC(=O)Nc2ccc(Cl)cc2C(F)(F)F)c(OC)c1	21µM*	-13%	-9%	-13	16µM*
Cc1ccc(S(=O)(=O)c2ccc([N+](=O)[O-])o2)cc1	0.033µM*	2.6µM*	7.3µM*	-100*	0.18µM*
Cn1c(Cl)c(C(=O)Nc2ccc(Cl)cc2)c2ccccc21	?	-23%	-4%	56	16µM*
FC(F)(F)c1ccc(C2Nc3cccc4cccc(c34)N2)cc1	?	2%	2%	-10	?
O=[N+]([O-])c1cccc(-c2ccc(/C=N/NC(=S)Nc3cccc(F)c3)o2)c1	0%	-29%	?	0	18µM*
COc1cccc(CN2CCC(N(CCc3ccccc3)Cc3ccccc3)CC2)c1OC	?	?	?	-62*	29µM*
SMILES	DT40 TDP1 CPT	HT1080 IDH1KD tx	HT1080NT lethal	IL1B secr inh	DT40 TDP1 no CPT
O=c1c(-c2nn[nH]n2)coc2ccc(Cl)cc12	-2%	6%	-8%	11	-9%
CCN1C(=O)[C@H]2[C@H]3CN=C(SCC4CC4)N3[C@@](Cc3ccccc3)(C(=O)OC)[C@H]2C1=O	-27%	-7%	-6%	-19	?
O=C(NCCc1ccc(Cl)cc1)c1ccc(CSCc2ccccc2Cl)o1	15µM*	.	.	.	16µM*
CCOCc1cnc(C)nc1NCC(=O)c1c(C)n(C)c2ccc(OC)cc12	?	7%	6%	11	?
COc1cccc(-c2nc(-c3ccc4c(c3)-c3ccccc3S4(=O)=O)c(-c3ccccc3)[nH]2)c1OC	7.3µM*	-4%	-5%	-25	4.1µM*
COC1(OC)N=C(N)C2(C#N)C(c3ccc4c(c3)OCO4)C12C#N (configuration not stated)	8.2µM*	0%	-4%	-14	?
COc1cccc(-c2onc3ccc(C4(C)OCCO4)cc23)c1	?	-4%	0%	-87*	?
COc1ccc(C(=O)NC23CC4CC(CC(C4)C2)C3)cc1OC	-27%	-2%	1%	-3	-12%
O=C(C1CCN(c2ncnc3c2nc2n3CCCCC2)CC1)N1CCCCC1	-33%	-9%	4%	-6	?
Cc1ccc(S(=O)(=O)N2C[C@H]3n4c(=O)ccc(=O)n4C[C@H](OC(=O)Nc4cccs4)[C@@]3(O)C2)cc1	?	-30%	?	-79*	?
COc1ccc(OC)c(NC(=O)CN2C(=O)COc3ccc(C)cc32)c1	?	7%	9%	7	-5%
COc1ccc(Cl)cc1-c1cc(C(=O)NCc2ccc(C(F)(F)F)cc2)[nH]n1	4.6µM*	-5%	0%	-19	7.3µM*
C=C(C(=O)c1ccccc1)C(C)C(=C)C(=O)c1ccccc1	5.8µM*	5.8µM*	8.2µM*	-103*	5.8µM*
CC(C)Oc1ccc(CNC(=O)c2ccc(Cn3c(=O)c4cccn4c4cccnc43)cc2)cc1	?	.	.	.	0.46µM*
CN[C@@H]1CCc2[nH]c3ccc(C(N)=O)cc3c2C1	1%	.	.	.	2%
COc1ccc(C)cc1NC(=O)CSc1nc(=O)n(Cc2ccccn2)c2c1CCC2	?	.	.	.	21µM*
Cc1noc(C)c1CSCC(=O)Nc1nnc(CC(C)C)s1	-10%	5%	7%	47	-5%
COc1cc(C(=O)Nc2nc(C)c(Cc3ccc4c(c3)OCO4)s2)cc(OC)c1OC	1.3µM*	4.6µM*	4.1µM*	-10	2.1µM*
O=C(CNc1cccc(S(=O)(=O)N2CCCCC2)c1)Nc1ccc(C(F)(F)F)cc1	?	-25%	-6%	12	?
COc1ccc(Cn2c(C(=O)O)c(CNCc3cccs3)c3ccc(C)cc32)cc1	?	.	.	.	18µM*

Screening data (PubChem BioAssay)
